Four compounds from PubChem BioAssay can be followed below.

“And” between values parts separate entries of the source, which are not always exact repeats. Identical values can stand only once. The source made the active and inactive calls. Unless noted, the rule behind the calls is not given here.

Assay [1] can be described thus: compounds binding Alexa647 anti-His antibody – biochemical, small-molecule microarray, 635 nm fluorescence, artefact control for SMM control protein annotation, primary screen (AID 1128).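 Note: score merges feature fluorescence with signal-to-noise for each printed compound spot.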 Conditions: higher = more signal.
Assay [2] relates to Human papillomavirus type 1a E7 protein (residues 1-88). Briefly: HPV1a E7 small-molecule binders, primary screen, biochemical, small-molecule microarray, residues 1-88, 635 nm (AID 1129). The settings on record: small-molecule microarray binding, fluorescence 635 nm; higher = more signal.
Assay [3] concerns the target Focal adhesion kinase 1 (Homo sapiens) (UniProt Q05397). Briefly: PTK2 protein binding on printed compound slides – biochemical, small-molecule microarray, 635/667 nm fluorescence, BSA, DTT, primary screen (AID 1130).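 Note: composite of spot emission at 667 nm and signal to noise over triplicate slides.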 The settings on record: 635 nm fluorescence, higher = more signal.
Assay [4] deals with Fibrinogen (Alexa647-labelled). Briefly: Alexa647-fibrinogen binding to printed small molecules – biochemical, small-molecule microarray, 635/667 nm fluorescence, artefact control for SMM control-protein annotation, profiling panel (AID 1131).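 Note: z-score merges 667 nm fluorescence with per-spot signal-to-noise over triplicate slides.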 Conditions: fibrinogen-A647 binding fluorescence, higher = more signal.
In assay [5] the target is Follistatin (Homo sapiens) (UniProt P19883). In words: FST protein binding to printed compounds – biochemical, small-molecule microarray, 635/667 nm fluorescence, primary screen (AID 1132). Conditions: 635 nm fluorescence, higher = more signal.
Assay [6] deals with Fibroblast growth factor 2 (Homo sapiens) (UniProt P09038). Briefly: basic fibroblast growth factor binding to printed compounds – biochemical, small-molecule microarray, 635/667 nm fluorescence, primary screen (AID 1133). The settings on record: FGF2, fluorescence 635/667, higher = more signal.
Assay [7] is described as follows: JC-1 mitochondrial potential readout, lung cancer cells – cell-based, A549, JC-1 fluorescence, basal, 24 h, 100 nL, profiling panel (AID 1138).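 Note: A549 lung adenocarcinoma cells under basal conditions with no added stimulus; test concentration not given here.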 Conditions: higher = more signal.
For assay [8], the system named is Lefty1. In words: Lefty1 protein binding to printed compounds – biochemical, small-molecule microarray, 635/667 nm fluorescence, primary screen (AID 1139). Conditions: fluorescence 635/667, higher = more signal.
Assay [9] relates to wheat germ agglutinin (Triticum aestivum), Alexa647-labelled. Briefly: Alexa647-WGA lectin binding to printed small molecules – biochemical, small-molecule microarray, 635/667 nm fluorescence, artefact control for SMM control-protein annotation, profiling panel (AID 1140).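 Note: score merges 667 nm feature emission with signal to noise over triplicate slides.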 Conditions: WGA-A647 binding, 635 nm fluorescence, higher = more signal.
Assay [10] concerns the target Luciferin 4-monooxygenase (Photinus pyralis) (UniProt P08659). In words: inhibition of purified Photinus pyralis luciferase – biochemical, luminescence, purified enzyme, 2006 set, primary screen (AID 1141).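 Note: cell-free assay with purified firefly luciferase at 100 ng per well in PBS; test concentration not given here.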 The settings on record: purified firefly luciferase, SteadyGlo luminescence, 30 min; higher = more signal, called active from +8 up or from −8 down.
Assay [11] has as its system Wnt5a (protein binding on small-molecule microarray). Briefly: small molecules binding Wnt5a protein – biophysical, small-molecule microarray, 635/667 nm fluorescence, primary screen (AID 1142).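 Note: fluorescence read at 667 nm with signal to noise per printed feature.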 The settings on record: 635 nm fluorescence, higher = more signal.
A short description of assay [12]: ATP-based viability of Huh7 replicon cells – cell-based, CellTiter-Glo luminescence, basal, 48 h, cytotoxicity control for HCV replication inhibitor project, primary screen (AID 1143).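 Note: Huh7 hepatoma cells carrying a hepatitis C replication reporter with no stimulus; test concentration not given here.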 Conditions: higher = more signal, called active from +8 up or from −8 down.
Assay [13] can be described thus: Pseudomonas biofilm growth suppression – PAO1 strain, BacTiter-Glo luminescence, LB-PBS, primary screen (AID 1144). Conditions: P. aeruginosa PAO1 biofilm, 12 h, higher = more signal.
Assay [14] in a line: basal CRE-LacZ reporter activity in PC12 – cell-based, unstimulated, primary screen (AID 1145). The settings on record: no forskolin, luminescence, 4.5 h, higher = more signal, called active from +8 up or from −8 down.
Assay [15] can be described thus: forskolin-driven CRE-LacZ activity in PC12 – cell-based, CRE-LacZ reporter, forskolin-stimulated, primary screen (AID 1146).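 Note: PC12 cells with 6xCRE LacZ reporter stimulated by forskolin 10 µM; beta-galactosidase reporter signal reflecting CREB driven transcription.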 The settings on record: luminescence, 4.5 h, higher = more signal, called active from +8 up or from −8 down.
For assay [16], the target named is Streptavidin (Streptomyces avidinii) (UniProt P22629). In words: compounds binding control protein streptavidin – biophysical, small-molecule microarray, 635/667 nm fluorescence, artefact control for SMM compound annotation, primary screen (AID 1147).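 Note: signal reflects streptavidin binding to arrayed compounds as a control protein.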 Conditions: higher = more signal.
Assay [17] can be described thus: probe aInhba binding on compound microarray – biochemical, small-molecule microarray, 635/667 nm fluorescence, primary screen (AID 1148).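 Note: score merges 667nm spot fluorescence with signal-to-noise for antibody binding to printed compounds.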 Conditions: higher = more signal.
In assay [18] the target is Torsin-1A (Homo sapiens) (UniProt O14656). Briefly: TOR1A wild-type binding on microarray – cell lysate, small-molecule microarray, lysate, 635/667 nm, primary screen (AID 1149). The settings on record: COS7 hTOR1A-WT lysate, 635 nm fluorescence, higher = more signal.
Assay [19] has the same target. In words: torsin A mutant lysate binding on microarrays – cell lysate, small-molecule microarray, COS7 lysate, 635/667 nm fluorescence, primary screen (AID 1150).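 Note: score pools 667 nm emission and signal to noise measuring lysate protein binding.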 The settings on record: COS7 hTOR1A mutant lysate, 635 nm fluorescence, higher = more signal.
The subject of assay [20] is Sonic hedgehog protein (Shh). Briefly: Sonic hedgehog microarray binding compounds – biochemical, small-molecule microarray, 635/667 nm fluorescence, primary screen (AID 1151).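 Note: Shh protein binding to compounds spotted on small-molecule microarray slides; score combines spot fluorescence intensity with signal-to-noise across triplicate slides.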 Conditions: 635 nm fluorescence, higher = more signal.

Sequence of Follistatin (Homo sapiens) (P19883 whole entry, looked up): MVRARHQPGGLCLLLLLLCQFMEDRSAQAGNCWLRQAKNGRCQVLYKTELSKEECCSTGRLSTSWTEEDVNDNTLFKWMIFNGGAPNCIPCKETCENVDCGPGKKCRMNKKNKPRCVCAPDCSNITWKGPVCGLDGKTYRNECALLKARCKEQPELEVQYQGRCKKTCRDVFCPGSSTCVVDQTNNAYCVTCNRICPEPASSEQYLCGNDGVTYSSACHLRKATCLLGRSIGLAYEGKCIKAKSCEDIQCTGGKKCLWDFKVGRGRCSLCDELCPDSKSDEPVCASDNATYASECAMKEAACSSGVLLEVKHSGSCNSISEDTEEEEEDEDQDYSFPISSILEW
Sequence of Focal adhesion kinase 1 (Homo sapiens) (Q05397 whole entry, looked up): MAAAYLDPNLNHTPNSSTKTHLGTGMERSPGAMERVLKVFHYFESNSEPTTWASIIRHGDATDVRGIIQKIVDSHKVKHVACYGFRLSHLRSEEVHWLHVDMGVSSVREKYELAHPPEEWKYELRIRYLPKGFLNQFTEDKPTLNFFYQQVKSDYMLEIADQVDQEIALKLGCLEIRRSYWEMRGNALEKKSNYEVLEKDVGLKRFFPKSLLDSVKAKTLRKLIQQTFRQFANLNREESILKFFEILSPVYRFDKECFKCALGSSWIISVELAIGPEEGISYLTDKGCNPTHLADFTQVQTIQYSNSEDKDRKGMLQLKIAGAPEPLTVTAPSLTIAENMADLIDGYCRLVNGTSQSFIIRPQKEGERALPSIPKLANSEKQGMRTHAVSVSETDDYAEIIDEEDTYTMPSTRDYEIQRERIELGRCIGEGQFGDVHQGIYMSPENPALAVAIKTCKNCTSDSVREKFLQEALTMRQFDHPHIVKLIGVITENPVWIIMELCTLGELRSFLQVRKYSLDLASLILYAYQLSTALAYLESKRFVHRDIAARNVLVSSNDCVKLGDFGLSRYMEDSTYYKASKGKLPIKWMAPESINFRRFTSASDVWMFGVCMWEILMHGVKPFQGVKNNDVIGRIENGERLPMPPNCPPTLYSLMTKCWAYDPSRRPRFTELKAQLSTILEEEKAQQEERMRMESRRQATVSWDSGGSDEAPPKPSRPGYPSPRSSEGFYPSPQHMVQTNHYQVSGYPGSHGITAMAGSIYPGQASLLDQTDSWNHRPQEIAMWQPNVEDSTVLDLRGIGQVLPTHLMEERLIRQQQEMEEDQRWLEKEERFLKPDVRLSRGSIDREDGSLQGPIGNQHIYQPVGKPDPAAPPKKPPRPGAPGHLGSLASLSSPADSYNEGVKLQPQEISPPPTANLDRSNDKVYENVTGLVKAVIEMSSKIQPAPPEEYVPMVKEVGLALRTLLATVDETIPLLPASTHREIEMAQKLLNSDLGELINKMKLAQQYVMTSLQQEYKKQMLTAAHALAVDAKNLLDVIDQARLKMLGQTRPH
Sequence of Luciferin 4-monooxygenase (Photinus pyralis) (P08659 whole entry, looked up): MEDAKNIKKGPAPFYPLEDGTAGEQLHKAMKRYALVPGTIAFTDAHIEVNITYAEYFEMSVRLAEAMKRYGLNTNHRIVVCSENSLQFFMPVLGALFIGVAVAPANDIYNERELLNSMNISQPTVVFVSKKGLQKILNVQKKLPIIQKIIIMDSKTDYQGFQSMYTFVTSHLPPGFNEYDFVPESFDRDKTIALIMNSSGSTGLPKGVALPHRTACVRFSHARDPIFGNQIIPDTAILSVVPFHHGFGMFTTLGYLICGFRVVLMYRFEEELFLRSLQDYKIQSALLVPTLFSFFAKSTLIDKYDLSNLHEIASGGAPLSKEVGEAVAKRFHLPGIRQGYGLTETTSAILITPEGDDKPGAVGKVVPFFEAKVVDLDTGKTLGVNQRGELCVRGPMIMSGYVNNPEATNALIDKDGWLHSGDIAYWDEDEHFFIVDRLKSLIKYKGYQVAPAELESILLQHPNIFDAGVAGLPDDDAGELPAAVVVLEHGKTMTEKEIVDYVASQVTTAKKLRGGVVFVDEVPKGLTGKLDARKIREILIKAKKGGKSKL
Sequence of Fibroblast growth factor 2 (Homo sapiens) (P09038 whole entry, looked up): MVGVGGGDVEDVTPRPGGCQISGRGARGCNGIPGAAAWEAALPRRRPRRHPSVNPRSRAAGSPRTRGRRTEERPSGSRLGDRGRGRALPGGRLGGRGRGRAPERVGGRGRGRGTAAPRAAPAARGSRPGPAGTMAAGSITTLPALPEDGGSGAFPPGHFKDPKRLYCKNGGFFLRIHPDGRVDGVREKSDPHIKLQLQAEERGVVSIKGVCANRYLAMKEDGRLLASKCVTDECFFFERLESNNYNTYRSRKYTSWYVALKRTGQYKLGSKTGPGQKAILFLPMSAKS
Sequence of Streptavidin (Streptomyces avidinii) (P22629 whole entry, looked up): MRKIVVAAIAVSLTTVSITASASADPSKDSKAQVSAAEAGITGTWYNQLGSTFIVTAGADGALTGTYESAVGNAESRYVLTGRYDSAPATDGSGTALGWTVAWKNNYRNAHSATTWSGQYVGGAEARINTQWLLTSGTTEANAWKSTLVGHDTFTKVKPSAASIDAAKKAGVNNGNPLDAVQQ
Sequence of Torsin-1A (Homo sapiens) (O14656 whole entry, looked up): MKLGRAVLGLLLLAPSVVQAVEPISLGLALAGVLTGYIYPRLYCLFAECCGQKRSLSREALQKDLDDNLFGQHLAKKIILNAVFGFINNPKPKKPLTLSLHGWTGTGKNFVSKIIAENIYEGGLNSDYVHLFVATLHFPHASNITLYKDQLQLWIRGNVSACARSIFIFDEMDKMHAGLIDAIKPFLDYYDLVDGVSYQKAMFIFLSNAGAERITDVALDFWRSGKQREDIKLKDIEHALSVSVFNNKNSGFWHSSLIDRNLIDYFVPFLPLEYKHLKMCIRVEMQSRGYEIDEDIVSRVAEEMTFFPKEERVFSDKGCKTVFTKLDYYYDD

`C=CCN(C(=O)C1N(c2c(Cl)cccc2CO)C(=O)C2C(C(=O)O)C3C=CC21O3)C(C)(C)C` (stereo not given): the composite z-score was -0.687 and -0.455 in assay [1]; 0.0063 and -0.941 in assay [2]; -0.0019 and 0.0154 in [3]; -0.925 and -0.724 in assay [4]; -0.85 and -0.957 in assay [5]; -1.46 and -0.409 in assay [6]. In addition, the composite z-score is -1.33 and -1.93 in [8]; -0.0278 and -0.665 in assay [9]; -0.948 and -0.619 in assay [11]; 0.163 and -1.11 in [16]; -0.702 and -0.213 in assay [17]; -2.54 and -1.22 in assay [18]. Besides, the composite z-score in assay [19] was -1.62 and -1.73; in assay [20], -1.17 and -0.681. Also, the z-score was -0.868 and 1.49 in assay [7]; 1.15 (inactive) and -1.5 (inactive) in [10]; -0.488 (inactive) and 0.0489 (inactive) in assay [12]; -0.774 (inactive) and -0.443 (inactive) in assay [13]; -1.44 (inactive) and 0.329 (inactive) in [14]; -0.219 (inactive) and -0.51 (inactive) in assay [15].

`C=CCN(CCCC)C(=O)C1N(c2c(Cl)cccc2CO)C(=O)C2C(C(=O)O)C3C=CC21O3` (stereo not given): the composite z-score was -1.86 and 1.18 in [1]; -1.93 and -0.108 in assay [2]; -0.983 and 0.896 in [3]; -1.58 and -2.29 in assay [4]; -1.71 and -0.64 in [5]; -1.09 and -1.49 in [6]. The composite z-score in assay [8] was -2.11 and -0.973; in [9] it was -1.16 and -0.0139; in assay [11] it was -0.77 and -0.986; in assay [16], -1.03 and -2; in assay [17], -0.231 and 0.72; in [18], -1.67 and 1.69. The composite z-score in assay [19] was -0.696 and 0.827; in [20], -0.979 and -1.17. In addition, the z-score in assay [7] was -1 and -0.998; in assay [10], 0.758 (inactive) and 1.51 (inactive); in assay [12] it was -0.0286 (inactive) and -0.784 (inactive); in assay [13], 0.0942 (inactive) and -2.19 (inactive); in [14], -0.887 (inactive) and -1.3 (inactive); in [15], -0.718 (inactive) and -0.285 (inactive).

On to `CC(C)[Si]1(C(C)C)OCc2cc(CCCc3cc4c(c(CCc5ccccc5)n3)[Si](C(C)C)(C(C)C)OC4)nc(CCc3ccccc3)c21`, for which the composite z-score in assay [1] was -0.779 and 0.0773; in assay [2] it was -0.265 and 0.56; in [3] it was -0.293 and -0.0124; in assay [4], -0.551 and 0.0539; in assay [5], -0.43 and 0.238; in assay [6], -0.0119 and 0.483. Besides, the composite z-score was -0.11 and 0.41 in assay [8]; -1.24 and -0.214 in assay [9]; 0.0898 and 0.0154 in assay [11]; -0.59 and 0.473 in assay [16]; -0.0791 and 0.0442 in assay [17]; -0.473 and 0.21 in [18]. Also, the composite z-score is 0.0547 and 0.39 in [19]; 0.405 and 0.595 in assay [20]. Further, the z-score is 0.627 and 0.00206 in assay [7]; -1.11 (inactive) and 0.714 (inactive) in [10]; -0.871 (inactive) and 0.114 (inactive) in assay [12]; 0.0644 (inactive) in assay [13]; 0.731 (inactive) and 0.469 (inactive) in [14]; -0.315 (inactive) and 0.352 (inactive) in assay [15].

On to `CC(CO)N1C(=O)[C@@H]2C3C(=O)OCCC=C[C@H]3OC23C=CCN(Cn2nnc4ccccc42)C(=O)[C@@H]13` (stereo not given in full), for which the composite z-score in assay [1] is 0.398 and 1.77; in [2], -0.66 and 0.136; in assay [3], -0.244 and -0.0494; in assay [4] it was -0.332 and -0.0118; in [5], -0.93 and 0.345; in [6], -1.31 and -0.224. For the same compound, the composite z-score in [8] is -1.34 and 0.247; in assay [9] it was -0.711 and -0.23; in assay [11], -0.757 and 0.0538; in assay [16] it was -0.909 and -0.228; in [17] it was -0.0675 and -0.0405; in [18], -1.13 and 1.95. Also, the composite z-score in [19] was -0.987 and 0.603; in assay [20] it was -1.26 and 0.935. Also, the z-score in assay [7] is -0.469 and -0.766; in [10], 0.0511 (inactive) and 0.399 (inactive); in [12] it was -0.095 (inactive) and -0.464 (inactive); in assay [13] it was 0.422 (inactive) and -0.131 (inactive); in assay [14] it was -0.208 (inactive) and -1.44 (inactive); in assay [15], -0.372 (inactive) and 0.774 (inactive).
